Source: article PMC12136788
Numbering of substitutions follows the chain as printed. Whole data set: some 5,800 sequences, median “enrichment r” near 0.68, cut for the highest 2% near 11. The full list was thinned out, with the highest values kept by preference.

T1: UNK ZnF1-6 (called full-length) (human, UniProt Q9C0B0 30-357)
T1 sequence: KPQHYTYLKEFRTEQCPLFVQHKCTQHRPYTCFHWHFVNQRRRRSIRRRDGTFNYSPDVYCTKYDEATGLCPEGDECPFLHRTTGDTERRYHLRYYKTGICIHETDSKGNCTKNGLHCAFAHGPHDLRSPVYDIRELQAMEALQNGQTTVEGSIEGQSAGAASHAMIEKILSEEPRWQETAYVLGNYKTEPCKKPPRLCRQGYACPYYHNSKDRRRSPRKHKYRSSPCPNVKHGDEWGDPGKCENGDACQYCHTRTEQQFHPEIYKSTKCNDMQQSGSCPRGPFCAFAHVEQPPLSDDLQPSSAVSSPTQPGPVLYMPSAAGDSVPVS

B1: chr14:75059847:75060235:-|three_prime_utr|ENSG00000119640|control|control|control (ssRNA)
RNA: GGGAGUUCUACAGUCCGACGAUCAACCACAUUAAAAAAAUAAAAAGGAUAACUGGAAAAUCCCAAAAUAUUUGGAAACCAUAUAGCACACUUACUUCUAAAAUUGUGGUAGAAUACAUAUAACAUAGAAAUUAUUGUUCUAACCAACAGAGGAUUGAGCAUCA
B2: chr1:93180074:93180188:-|CDS|ENSG00000117500|unk|total|mutant (ssRNA)
RNA: GGGAGUUCUACAGUCCGACGAUCCUGGCCGCUCUGCCUCCGGUGCUGCUGCCUGGGGCGGCCGGCUUCACACCUUCCCUCGACCGCGACUUCACCUUUACCCUUCCCGCCGGCCAGAAGGAGUGCUUCUACCAGCCCAUGCCCCAACAGAGGAUUGAGCAUCA
B3: chr11:11963431:11963477:-|3pUTR|ENSG00000050165|msi1_unk|FALSE|overlapping (ssRNA)
RNA: GGGAGUUCUACAGUCCGACGAUCUUGACACUGUCCCUCUUUGGCAGUUGCAUUAGUAACUUUGAAAGGUAUAUGACUGAGCGUAGCAUACAGGUUAACCUGCAGAAACAGUACUUAGGUAAUUGUAGGGCGAGGAUUAUAAAUCAACAGAGGAUUGAGCAUCA
B4: chr1:965281:965395:+|3pUTR|ENSG00000187961|unk|total|mutant (ssRNA)
RNA: GGGAGUUCUACAGUCCGACGAUCCCAUCCGUUCACGUCUCUGCAUCCAUUCCUUCAUGUCUUUAUUCCGUUGUUUAUUUAUUCCGUUAUUUAUCUUAUUUAUUGAGGGGUGAGGAGUGCCACGGCUGCCCGUUUACACCUUUACAACAGAGGAUUGAGCAUCA
B5: chr1:965281:965395:+|3pUTR|ENSG00000187961|unk|FALSE|unique (ssRNA)
RNA: B4 RNA with C67U, C68A, C83U, C84A
B6: ENSG00000124766:be:win_3001|3pUTR|ENSG00000124766|bound_else_gene|NA|bound_elsewhere_windowed (ssRNA)
RNA: GGGAGUUCUACAGUCCGACGAUCUUUUUUUGGUAGUUGUUGUUACCCACGCCAUUUUACGUCUCCUUCACUGAAGGGCUAGAGUUUUAACUUUUAAUUUUUUAUAUUUAAAUGUAGACUUUUGACACUUUUAAAAAACAAAAACAACAGAGGAUUGAGCAUCA
B7: ENSG00000124766:be:win_2951|3pUTR|ENSG00000124766|bound_else_gene|NA|bound_elsewhere_windowed (ssRNA)
RNA: GGGAGUUCUACAGUCCGACGAUCCUUUAUUCCUUCCUUUUCCUUUUUUUCUUUUUUUUUUCUUUUUUUUUUUUUUUUUUUGGUAGUUGUUGUUACCCACGCCAUUUUACGUCUCCUUCACUGAAGGGCUAGAGUUUUAACUUUCAACAGAGGAUUGAGCAUCA
B8: chr8:47773456:47773635:-|3pUTR|ENSG00000253729|msi1_unk|FALSE|overlapping (ssRNA)
RNA: GGGAGUUCUACAGUCCGACGAUCGUUUUUUCCUUUCAUUUUAUUCUCUUCUAGUUUUGACAUUUUAUGAUAGAUUUGCUCUCUAGAAGGAAACGUCUUUAUUUAGGAGGGCAAAAAUUUUGGUCAUAGCAUUCACUUUUGCUACAACAGAGGAUUGAGCAUCA
B9: chr11:130144177:130144243:+|3pUTR|ENSG00000084234|msi1_unk|total|mutant (ssRNA)
RNA: GGGAGUUCUACAGUCCGACGAUCAUGAGGGUGUCCGCUGCUGCUUUCCUUCGGAAUCCAGUGCUUCCACAGAGAUCCGCCUGCCGCUUAUAUUUGACAUUCUUCACUGUCUGUUGUUUACCUACCGCCGCUUUUUACCGUUCACAACAGAGGAUUGAGCAUCA
B10: chr2:73730642:73730743:-|CDS|ENSG00000144034|unk|FALSE|unique (ssRNA)
RNA: GGGAGUUCUACAGUCCGACGAUCUUCAGACGUAGGAAACAAUGGUUAAUGAUCUUGUGUUUUUUUUUUCAUUUUUUUUCUCUUAGAUUUCAGAGGCUUUGAAAAAAUUUGGUAUCUCAGCAAAUGACACUUCAAUUCUAAUUGCAACAGAGGAUUGAGCAUCA
B11: chr1:17407970:17408071:-|3pUTR|ENSG00000179051|msi1|FALSE|unique (ssRNA)
RNA: GGGAGUUCUACAGUCCGACGAUCGGGUACCGUUCUGCUGACCCAGCUCCCUUUAGUCACGUUUGCUUGGCUCUGGUACCAAAUAGUUGGGAUUACCGAAGAGUCCCCUUCCUUGCGUGUCAGCACGGAUGCUGUGACUGCCACCAACAGAGGAUUGAGCAUCA
B12: chr9:72354534:72354635:-|3pUTR|ENSG00000107372|msi1|FALSE|unique (ssRNA)
RNA: GGGAGUUCUACAGUCCGACGAUCGUCCUAGUUUUUACUUUUAUUCUUAAAGCAUUCAGUUUUGCUUUCAAUUUUAUGUACCUUAGUUCUGAGUUAGACCUGCAGAUGUGUACAGAUAGUUCAUAUUUAUGUAUUGCACAUAAUCAACAGAGGAUUGAGCAUCA
B13: chr4:138167974:138168075:-|3pUTR|ENSG00000151012|msi1|FALSE|unique (ssRNA)
RNA: GGGAGUUCUACAGUCCGACGAUCCACAAAAUCUGCAUUGUCCAUGUGAGUAAAGUAAAAUAAUUCCUGUUAUUUUUUUCUGUUAGAAAUAAGUAUGGAGGAUAUGUUUUUAAAAAUUUAUGAGUUAAUUGAAAUAUCCAUAUACAACAGAGGAUUGAGCAUCA
B14: chr10:95311796:95311897:-|3pUTR|ENSG00000095637|unk|FALSE|unique (ssRNA)
RNA: GGGAGUUCUACAGUCCGACGAUCCAGACAUAGAUUUUUCUGUUCAUUUAUUUUUCUUCAUUGCAGUGGAUUGAUUUGAUAAAUAGAUGUGUUGAAUUACUACAUUUGCUGUACAUAUUAUUUAAUAAACUUUAUUCAGAAUUGCAACAGAGGAUUGAGCAUCA
B15: chr10:62095068:62095169:+|3pUTR|ENSG00000150347|msi1|total|mutant (ssRNA)
RNA: GGGAGUUCUACAGUCCGACGAUCCCAUUUGCUUCAAUUAAUUAUUUACCUUCCUGUGGAAUAAUAUAUAUAUAUAUAUUUAACCGAACCACCGACCGACCCGCCGAAUUCCGAUUAUAAAUGUGUGAGUGCAGAUUAUCCUGCCAACAGAGGAUUGAGCAUCA
B16: chr15:34978960:34979061:-|3pUTR|ENSG00000198146|msi1|FALSE|unique (ssRNA)
RNA: GGGAGUUCUACAGUCCGACGAUCGCCCUCUGUAUCCAUGUACUCUGCAUCUGUGGAUUAAACCAAUUGCAGAUCAAAAAUAUUAGAAAAAAUAAAAAUAAUACAAAUAAAAAUACAGUAUAACAGUUAUUUAAAUAGCAUUUACAACAGAGGAUUGAGCAUCA
B17: chr14:53043751:53043854:-|3pUTR|ENSG00000100523|unk|FALSE|unique (ssRNA)
RNA: GGGAGUUCUACAGUCCGACGAUCACUUAGAUUAAAUCUUGCUUUAUUUUUACUUUAAAAUUAGUCUUGCUAAGGCCUUAUGUUAGUUCAUACUUUCUUUUCAACAGUAAUCUUGUUUAUAAUCCAGUGUUUCUGUGUUUUAGGCAACAGAGGAUUGAGCAUCA
B18: chr5:72209348:72209524:+|3pUTR|ENSG00000131711|msi1_unk|FALSE|overlapping (ssRNA)
RNA: GGGAGUUCUACAGUCCGACGAUCUUAUGUCUUAUAAUCCUGCAUCACUUCUAUCCUAUCCAGUCAUAUCUAAUGUAGAAAAUUAGUUUCCAGUGAAAGUAAUAUGUAGUGCUUUUAUGAUAUUUGUGUGCAAUAUCCCCUCUUCAACAGAGGAUUGAGCAUCA

What follows are binders tested against T1, UNK ZnF1-6 (called full-length) (assay: nsRBNS (natural sequence RNA bind-n-seq); RBNS binding buffer (assumed for nsRBNS): 25 mM Tris pH 7.5, 150 mM KCl, 3 mM MgCl2, 0.01% Triton X-100, 500 ug/ml BSA, 20 U/ml SUPERase-In, 4 C; UNK is unkempt and MSI1 is Musashi-1; names of the RNAs are library labels; protein concentration not given here; high values mean tight binding).
B1 showed a binding signal of 2.02 enrichment R. For B2, the binding signal was 0.868 enrichment R. B3 showed a binding signal of 0.884 enrichment R. B4 was tested, and the binding signal was 5.63 enrichment R. For B5, the binding signal was 199 enrichment R. B6 showed a binding signal of 4.11 enrichment R. Work on B7 yielded a binding signal of 35.6 enrichment R. With B8 the binding signal was 5.42 enrichment R. B9 gave a binding signal of 0.644 enrichment R. B10 showed a binding signal of 1.44 enrichment R. B11 was tested, and the binding signal was 2 enrichment R. For B12, the binding signal was 37.4 enrichment R. B13 gave a binding signal of 1.08 enrichment R. B14 gave a binding signal of 2.42 enrichment R. Work on B15 yielded a binding signal of 2.12 enrichment R. For B16, the binding signal was 22.2 enrichment R. B17 gave a binding signal of 15 enrichment R. B18 was tested, and the binding signal was 1.93 enrichment R.
